Experimental data as given in PubChem BioAssay AID588492 (Sanford-Burnham Center for Chemical Genomics, 2011).
Several values for one entry are separate records, joined by “and”; a condition that tells them apart may be missing. Identical values can stand only once. In all, about 360,000 compounds went through this assay and about 2,300 (0.64%) were called active. Many of the other results were omitted from the sample, so actives are more common in it than they were. Unmarked numbers belong to inactive results.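 Rule for the calls: active = compounds giving at least 50% protection of heart cells from peroxide-induced death in the single-dose screen, raw or plate-pattern-corrected value; inactive = the rest.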

assay: H9c2 cardiomyocyte survival under peroxide injury – uHTS, H9c2 cells, ATPLite luminescence, primary screen (AID 588492); settings: H9c2 cardiomyocytes, 2 h, at 20 µM, active compounds read high;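 note: 0% = DMSO wells with peroxide and 100% = DMSO wells without peroxide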

Compound | protection from H2O2 cell death
CCOC(=O)Cn1c(O)c(N=NC(=O)CNC(=O)Cc2ccccc2)c2ccccc21 | 6.8%
Cn1c(C(=O)N2CCC(C(N)=O)CC2)cc2c(=O)n(C)c3ccccc3c21 | 1.2%
Cc1nccn1-c1ccc(NC(=O)[C@H]2O[C@@H](n3cnc4c(N)ncnc43)[C@H](O)[C@@H]2O)cc1 | 4.5%
O=C(CCN1C(=O)C2C3C=CC(C3)C2C1=O)Nc1ccccc1F (configuration not stated) | -1.8%
CC(=NNC(=S)N1CCCCCC1)c1ccccn1 | -14.3%
CC(Nc1ccccc1)c1cccnc1 (configuration not stated) | 4.3%
O=C(NCC1(N2CCCCC2)CCCCC1)c1cccc(S(=O)(=O)Nc2ccccc2Cl)c1 | 28.2%
CCn1cc(C(=O)N[C@@H](C)C(=O)NCCO)c(=O)c2cc3c(cc21)OCO3 | 3%
COc1ccc(CC(=O)N/N=C(\C)c2ccccn2)cc1 | 89.5% (active)
Cc1ccc(NC(=O)c2sc3nc(N)c(C#N)cc3c2N)cc1 | -0.8%
Cc1ccccc1NC(=O)CSC1=NCCN1 | -2%
COC(=O)[C@H]1[C@H]2C[C@H]3c4[nH]c5ccccc5c4CCN3C[C@@H]2CC[C@@H]1O | -2.1% and 1%
COC(=O)c1ccc(S(=O)(=O)NCc2ccccc2)n1C | -1.9%
O=C(Nc1ccccc1)c1cc2ccccc2[nH]1 | 3.8%
CCOC(=O)N1CCN(C(=O)C2CCN(c3ncnc4c3sc3cccc(F)c34)CC2)CC1 | -28.4%
O=C(c1cccnc1)N1CCN(S(=O)(=O)c2cccs2)CC1 | 10.1%
CC(C(=O)Nc1ccc(S(=O)(=O)N2CCCC2)cc1)N(C)Cc1ccc(F)cc1 (configuration not stated) | 0.3%
COc1cc(NS(=O)(=O)c2ccc3ccccc3c2)c2ncccc2c1 | 61.8% (active)
COc1ccc(S(=O)(=O)N(CC(=O)N/N=C/c2ccc(C(=O)O)cc2)Cc2ccccc2)cc1OC | -0.7%

Compound | protection from H2O2 cell death
Cc1cccn2c(=O)nc(SCC(=O)NCc3ccccc3Cl)nc12 | -5.6%
CCN(CC)c1ccc(S(=O)(=O)N2CCCCC2)cc1NC(=O)C1=COCCO1 | -3.5%
Cc1cc(C)c(C(N)=O)c(Cl)n1 | 0.4%
S=c1[nH]c2ccccc2c2ccccc12 | 50.1% (active)
CCn1c(C(O)c2cc(OC)ccc2OC)nc2ccccc21 (configuration not stated) | -3.6%
O=C(Nc1cccc2cccnc12)c1ccc2sc([C@H]3C[C@H](O)[C@@H](CO)O3)nc2c1 | 76.9% (active)
O=C(CSc1cccc2cccnc12)N/N=C/c1cccnc1 | -2.6%
Cc1cc(O)ccc1NC1=CC(=O)CC(C)(C)C1 | -13.4%
Cc1nc2c(OCc3ccc(Cl)cc3)cccn2c1N(C)Cc1cccs1 | -9.7%
COc1ccc(S(=O)(=O)N2CCCCCC2)cc1NC(=O)Cc1ccc(OC)c(OC)c1 | 4%
O=C(COc1cccc2c1CCNC2=O)NC1CCCCC1 | 56.1% (active)
COc1ccc(C(=O)Nc2ccc(C(=O)NCC3CCCO3)cc2)c(OC)c1OC (configuration not stated) | 10.2%
CC(C)[C@@H]1COC(c2cccc(C3=N[C@H](C(C)C)CO3)c2)=N1 | -14.6%
O=C1CCN(Cc2ccc([N+](=O)[O-])cc2)CCN1[C@H](CO)Cc1ccccc1 | 0.1%
[O-][n+]1ccc(OCc2ccccc2)cc1 | -5.2%
CC1(C(=O)NS(=O)(=O)Cc2cccc(Cl)c2)CCN1C(=O)Cc1ccccc1 (configuration not stated) | -2.8%
COc1ccc(CNC(=O)C(c2ccc(O)cc2)N(Cc2ccco2)C(=O)c2snc(C(N)=O)c2N)cc1 (configuration not stated) | 49%
C[C@@H]1CC[C@]2(O[C@@H](CCO)C[C@H](O)[C@H]2O)O1 | -5.8%
Cc1cccc(NC(=O)c2nc[nH]c2C(=O)NCC(=O)OCc2ccccc2)c1 | 86.4% (active)

Compound | protection from H2O2 cell death
CCCC(=O)Nc1ccc2c(c1)nc1n2CCSC1 | -7.4%
CNc1nnc(-c2ccco2)s1 | 3.7%
Cc1ccc(C)c(NC(=O)CSc2nc3c(oc4ccccc43)c(=O)n2-c2ccccc2)c1 | -6.4%
O=C(CSCc1c(Cl)cccc1Cl)NN1C(=O)c2ccccc2C1=O | 5.5%
O=C(NC(=O)N1CCSCC1)c1c(Cl)cccc1Cl | 4.6%
O=C(COC(=O)Cn1[nH]c(=O)c2ccccc2c1=O)Nc1ncc(Cl)cc1Cl | 79.9% (active)
COc1ccc(OC)c(Nc2nc(-c3ccc(O)c(O)c3)cs2)c1 | 52% (active)
C/C(=N/Nc1nc(-c2ccccc2)c(CC(=O)O)s1)c1ccccc1 | -8.5%
Cc1c(CC(=O)N2CCN(C(=O)C3COc4ccccc4O3)CC2)c(=O)oc2c(O)c(O)ccc12 (configuration not stated) | 61.9% (active)
COc1cccc(C2c3[nH]c4ccccc4c3CCN2Cc2cccc(C)n2)c1 (configuration not stated) | -1.8%
CCOC(=O)CNC(=O)CSc1ccc2nnc(-c3cccnc3)n2n1 | -2.8%
Cc1cc(C)c2c(n1)sc1c(=O)n(-c3ccccc3)c(=O)[nH]c12 | 4.5%
C[C@@H]1CN([C@H](C)CO)S(=O)(=O)c2ccc(C#C[C@@H](C)O)cc2O[C@@H]1CN(C)Cc1ccc(-c2ccccc2)cc1 | -5.2%
COc1cc(CO)c(C2(CO)CCCC2)cc1OC | 2.5%
O=C(CSc1c2c(nc3ccc(Cl)cc13)CCCC2)NCc1ccco1 | 5.3%
COc1cccc(-c2nnc(NC(=O)c3ccc(S(=O)(=O)N(CC(C)C)CC(C)C)cc3)o2)c1 | 56.4% (active)
COc1ccc(CN2CCC(c3nc4ccc(Cl)cc4[nH]3)CC2)cc1 | -3.8%
NC(=O)c1ccsc1NC(=O)COC(=O)Cc1n[nH]c(=O)c2ccccc12 | 78.3% (active)
CC(=O)NC(c1cccc(F)c1)c1nc(-c2cccc(F)c2)cs1 (configuration not stated) | -2.7%
